Data: the supplement of paper PMC8728848
This excerpt belongs to a sample that is enriched for the strongest signals.

Key:
Experiment in all cases: glycan array binding signal (z-score within array); higher = stronger binding
Settings in all cases: glycan notation: IUPAC condensed, linker removed
[1] = molecular target: Fuc(a1-2)Gal(b1-3)GalNAc(b1-3)Gal
Summary of the method: (§1)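 The binding signal is a Z-score computed within each array and averaged over linkers. Arrays of the same protein sequence at different concentrations or buffers were also averaged together. Data originate from 3228 arrays in the Consortium for Functional Glycomics database, kept only where the protein sequence was available.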

[2] = molecular target: Fuc(a1-2)Gal(b1-3)GalNAc(b1-4)[Neu5Ac(a2-3)]Gal(b1-4)Glc
Summary of the method: as §1

Fuc(a1-2)Gal(b1-4)GlcNAc = molecular target: Fuc(a1-2)Gal(b1-4)GlcNAc
Summary of the method: as §1

Fuc(a1-2)[Gal(a1-3)]Gal = molecular target: Fuc(a1-2)[Gal(a1-3)]Gal
Summary of the method: as §1

[3] = molecular target: Fuc(a1-2)[GalNAc(a1-3)]Gal(b1-4)[Fuc(a1-3)]GlcNAc
Summary of the method: as §1

[4] = molecular target: Fuc(a1-2)[GalNAc(a1-4)]Gal(b1-4)GlcNAc
Summary of the method: as §1

Gal(a1-2)Gal = molecular target: Gal(a1-2)Gal
Summary of the method: as §1

[5] = molecular target: Gal(b1-3)[Fuc(a1-4)]GlcNAc(b1-3)Gal(b1-4)[Fuc(a1-3)]GlcNAc
Summary of the method: as §1

[6] = molecular target: Gal(b1-4)GlcNAc(b1-3)Gal(b1-4)GlcNAc(b1-3)Gal(b1-4)GlcNAc
Summary of the method: as §1

[7] = molecular target: Gal(b1-4)GlcNAc(b1-6)Gal(b1-4)GlcNAc(b1-6)GalNAc
Summary of the method: as §1

[8] = molecular target: Gal(b1-4)GlcNAc(b1-6)GalNAc
Summary of the method: as §1

Gal3S(b1-3)GalNAc = molecular target: Gal3S(b1-3)GalNAc
Summary of the method: as §1

Gal3S(b1-4)Glc6S = molecular target: Gal3S(b1-4)Glc6S
Summary of the method: as §1

Gal3S(b1-4)GlcNAc6S = molecular target: Gal3S(b1-4)GlcNAc6S
Summary of the method: as §1

Gal3S6S(b1-4)GlcNAc6S = molecular target: Gal3S6S(b1-4)GlcNAc6S
Summary of the method: as §1

Gal4S6S(b1-4)GlcNAc = molecular target: Gal4S6S(b1-4)GlcNAc
Summary of the method: as §1

Gal6S(b1-4)Glc6S = molecular target: Gal6S(b1-4)Glc6S
Summary of the method: as §1

GlcA(b1-3)Gal = molecular target: GlcA(b1-3)Gal
Summary of the method: as §1

[9] = molecular target: GlcNAc(b1-2)Man(a1-3)[GlcNAc(b1-2)Man(a1-6)]Man(b1-4)GlcNAc(b1-4)GlcNAc
Summary of the method: as §1

[10] = molecular target: GlcNAc(b1-4)GlcNAc(b1-4)GlcNAc(b1-4)GlcNAc(b1-4)GlcNAc(b1-4)GlcNAc
Summary of the method: as §1

GlcNAc(b1-6)GalNAc = molecular target: GlcNAc(b1-6)GalNAc
Summary of the method: as §1

[11] = molecular target: Man(a1-2)Man(a1-3)[Man(a1-6)]Man(a1-6)[Man(a1-2)Man(a1-3)]Man(b1-4)GlcNAc(b1-4)GlcNAc
Summary of the method: as §1

[12] = molecular target: Neu5Ac(a2-3)Gal(b1-3)GalNAc(b1-3)Gal(b1-4)GlcNAc
Summary of the method: as §1

[13] = molecular target: Neu5Ac(a2-3)Gal(b1-4)[Fuc(a1-3)]GlcNAc(b1-3)Gal
Summary of the method: as §1

[14] = molecular target: Neu5Ac(a2-3)[Neu5Ac(a2-6)]GalNAc
Summary of the method: as §1

Neu5Gc(a2-6)GalNAc = molecular target: Neu5Gc(a2-6)GalNAc
Summary of the method: as §1

B1: S100A12 (Homo sapiens), P80511 (protein)
chain: MTKLEEHLEGIVNIFHQYSVRKGHFDTLSKGELKQLLTKELANTIKNIKDKAVIDEIFQGLDANQDEQVDFQEFISLVAIALKAAHYHTHKE
B1 was tested, and the “glycan array binding signal (z-score)” value [1] was 1.87, the “glycan array binding signal (z-score)” value [2] was -0.259 and the “glycan array binding signal (z-score)” value (Fuc(a1-2)Gal(b1-4)GlcNAc) was -0.748. For the same binder, the “glycan array binding signal (z-score)” value (Fuc(a1-2)[Gal(a1-3)]Gal) was -0.758, the “glycan array binding signal (z-score)” value [3] was -0.154 and the “glycan array binding signal (z-score)” value [4] was -0.766. The “glycan array binding signal (z-score)” value (Gal(a1-2)Gal) was 0.006, the “glycan array binding signal (z-score)” value [5] was -0.056 and the “glycan array binding signal (z-score)” value [6] was -0.226. For the same binder, the “glycan array binding signal (z-score)” value [7] was -0.768, the “glycan array binding signal (z-score)” value [8] was -0.528 and the “glycan array binding signal (z-score)” value (Gal3S(b1-3)GalNAc) was 0.207. For the same binder, the “glycan array binding signal (z-score)” value (Gal3S(b1-4)Glc6S) was 2.45, the “glycan array binding signal (z-score)” value (Gal3S(b1-4)GlcNAc6S) was 2.67 and the “glycan array binding signal (z-score)” value (Gal3S6S(b1-4)GlcNAc6S) was 2.83. For the same binder, the “glycan array binding signal (z-score)” value (Gal4S6S(b1-4)GlcNAc) was 2.91, the “glycan array binding signal (z-score)” value (Gal6S(b1-4)Glc6S) was 2.19 and the “glycan array binding signal (z-score)” value (GlcA(b1-3)Gal) was 0.368. The “glycan array binding signal (z-score)” value [9] was 1.79, the “glycan array binding signal (z-score)” value [10] was -0.158 and the “glycan array binding signal (z-score)” value (GlcNAc(b1-6)GalNAc) was -0.903. The “glycan array binding signal (z-score)” value [11] was -0.256, the “glycan array binding signal (z-score)” value [12] was -0.704 and the “glycan array binding signal (z-score)” value [13] was -0.943. The “glycan array binding signal (z-score)” value [14] was 0.727 and the “glycan array binding signal (z-score)” value (Neu5Gc(a2-6)GalNAc) was -0.009.
